The nature of experiment [1]: qHTS assay to identify small molecule agonists of the constitutive androstane receptor (CAR) signaling pathway - cell viability counter screen (AID 1224836). Note: nearly all actives have a fitted effect of over 45% in size. Note: potency is the fitted concentration of half-maximal effect. In a few lines: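 Fluorescence from CellTiter-Fluor indicates live cells after 23 h exposure. The human hepatoma line expresses hCAR and a CYP2B6-2.2kb reporter. Incubation medium contains 0.75 uM PK11195 (final).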

Experiment [2] in a line: qHTS assay to identify small molecule antagonists of the constitutive androstane receptor (CAR) signaling pathway - cell viability counter screen (AID 1224837). Note: nearly all actives have a fitted effect of over 45% in size. Note: potency is the fitted concentration of half-maximal effect. In a few lines: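 Cells are seeded, rested 4 hr at 37 C/5% CO2, dosed with compound (15-point series) and 50 nM CITCO, incubated a further 23 hr, and then CellTiter-Fluor reagent is added before fluorescence is read. The line is HepG2 with stable hCAR and CYP2B6-2.2kb.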
(In qHTS, concentration-response curves come from the screen itself.)

Experiment [3] addresses Nuclear receptor subfamily 1 group I member 3 (Homo sapiens) (UniProt Q14994). Kind of experiment: qHTS assay to identify small molecule antagonists of the constitutive androstane receptor (CAR) signaling pathway (AID 1224838).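 Note: HepG2 cells stably expressing hCAR with CYP2B6 luciferase reporter stimulated by CITCO; nearly all actives have a fitted effect of over 40% in size.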 In a few lines: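 Luminescence from a CYP2B6-2.2kb promoter reporter in hCAR-expressing HepG2 cells reflects CAR signaling. Cells received compounds at 15 concentrations and 50 nM CITCO (final), then incubated 24 h at 37 C/5% CO2.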

Experiment [4] shares this target. Kind of experiment: qHTS assay to identify small molecule agonists of the constitutive androstane receptor (CAR) signaling pathway (AID 1224839). Note: nearly all actives have a fitted effect of over 15% in size. Note: potency is the fitted concentration of half-maximal effect. In a few lines: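 Stable hCAR/CYP2B6-2.2kb HepG2 line in DMEM with 10% FBS; compounds (15 concentrations) and 0.75 uM PK11195 final, 24 h at 37 C/5% CO2, then ONE-Glo luminescence after 30 min.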
The nature of experiment [5]: qHTS assay to identify small molecule antagonists of the estrogen related receptor signaling pathway with the pleiotropic PPARgamma coactivator (PGC) from Tox21 10K library - cell viability counter screen (AID 1224840; active = well fitted cell-killing curve with a large enough effect in the repeat runs, not every such curve was filed as active; note: nearly all actives have a fitted effect of over 40% in size; note: potency is the fitted concentration of half-maximal effect). The method, boiled down:
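Cell viability is measured by CellTiter-Fluor fluorescence in PGC/ERR cells that receive compounds after a 6-hour attachment period and are then incubated 17.5 hours at 37 C.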

Experiment [6] can be described thus: qHTS assay to identify small molecule antagonists of the estrogen related receptor signaling pathway with the pleiotropic PPARgamma coactivator (PGC) from Tox21 10K library (AID 1224841; call rule not given here; note: actives are mostly falling curves and most rising ones were filed inactive; nearly all actives have a fitted effect of over 50% in size; note: potency is the fitted concentration of half-maximal effect; for activity, negative = inhibition: series mostly up to about 92 µM). In a few lines: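 Cells stably carrying the PGC/ERR reporter, seeded at 2,000 per well, received pin-transferred compounds 6 h post-plating. Exposure lasted 18 h at 37 C. Signal: One-Glo luminescence.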

Experiment [7] in a line: qHTS assay to identify small molecule agonists of the estrogen related receptor signaling pathway with the pleiotropic PPARgamma coactivator (PGC) from Tox21 10K library (AID 1224842). Note: nearly all actives have a fitted effect of over 15% in size. Note: potency is the fitted concentration of half-maximal effect. In a few lines: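 Luminescence from One-Glo (30 min, room temperature) measured after PGC/ERR cells had 18 h at 37 C with pinned compound (23 nL in DMSO). Cells had been seeded at 2,000 per well and pre-incubated 6 h.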

Experiment [8] has as its target Thyrotropin receptor (Homo sapiens) (UniProt P16473). Kind of experiment: qHTS assay to identify small molecule agonists of the thyroid stimulating hormone receptor (TSHR) signaling pathway (AID 1224843; calls by dose curve; note: nearly all actives have a fitted effect of over 45% in size; note: potency is the fitted concentration of half-maximal effect). The method, boiled down:
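A cell-based cAMP HTRF format was run in TSHR-transfected HEK293 cells, 800 per well. Treatment: 30 min, room temperature. Detection: 1 h with labelled cAMP and anti-cAMP cryptate. Concentration-response over 15 points, three replicates.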

In experiment [9] the target is Luciferin 4-monooxygenase (Photinus pyralis) (UniProt P08659). Briefly: qHTS assay to identify small molecule inhibitors of firefly luciferase (AID 1224835). Note: nearly all actives have a fitted effect of over 25% in size. Note: potency is the fitted concentration of half-maximal effect. The method, boiled down:
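Inhibition of purified Photinus luciferase is measured by luminescence. Substrate levels (D-luciferin, ATP) sit at their KM values. Each compound is tested in a concentration series.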

Each structure is given as a SMILES string. Where “and” joins values, the source holds several entries; their conditions need not be identical. Equal values may be shown once. Records with an inconclusive call do not appear. A structure can be active in one record and inactive in another. Calls of active or inactive are those of the source. Unless noted, calls come from the whole dose curve; as a rule, active = well fitted curve in the direction sought with a large enough effect in the repeat runs; inconclusive = weak or mixed curves; inactive = no such curve, though single readings can be large; an effect the other way counts as inactive or inconclusive.
% is set by controls: 0 for no effect and ±100 for the full control effect.

Thyrotropin receptor (Homo sapiens), sequence (P16473 whole entry, looked up): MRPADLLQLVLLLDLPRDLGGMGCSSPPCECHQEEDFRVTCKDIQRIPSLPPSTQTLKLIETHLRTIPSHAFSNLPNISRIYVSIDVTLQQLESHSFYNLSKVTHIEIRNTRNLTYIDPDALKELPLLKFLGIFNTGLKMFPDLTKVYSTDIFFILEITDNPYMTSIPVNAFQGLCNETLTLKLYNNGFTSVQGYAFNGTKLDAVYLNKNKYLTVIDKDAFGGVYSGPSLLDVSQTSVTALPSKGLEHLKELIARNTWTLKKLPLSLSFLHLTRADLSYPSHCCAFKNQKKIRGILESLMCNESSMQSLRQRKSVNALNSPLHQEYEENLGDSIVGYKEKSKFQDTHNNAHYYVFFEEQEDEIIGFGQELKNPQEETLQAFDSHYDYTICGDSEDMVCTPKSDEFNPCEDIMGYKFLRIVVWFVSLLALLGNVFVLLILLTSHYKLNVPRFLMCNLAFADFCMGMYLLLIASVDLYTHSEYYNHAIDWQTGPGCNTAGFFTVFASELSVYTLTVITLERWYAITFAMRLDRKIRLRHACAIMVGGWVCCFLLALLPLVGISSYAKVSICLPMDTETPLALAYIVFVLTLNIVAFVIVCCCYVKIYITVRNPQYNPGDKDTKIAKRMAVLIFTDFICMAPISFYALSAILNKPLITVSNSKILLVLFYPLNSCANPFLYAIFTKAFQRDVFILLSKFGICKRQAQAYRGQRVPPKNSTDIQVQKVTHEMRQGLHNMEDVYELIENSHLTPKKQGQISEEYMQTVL
Luciferin 4-monooxygenase (Photinus pyralis), sequence (P08659 whole entry, looked up): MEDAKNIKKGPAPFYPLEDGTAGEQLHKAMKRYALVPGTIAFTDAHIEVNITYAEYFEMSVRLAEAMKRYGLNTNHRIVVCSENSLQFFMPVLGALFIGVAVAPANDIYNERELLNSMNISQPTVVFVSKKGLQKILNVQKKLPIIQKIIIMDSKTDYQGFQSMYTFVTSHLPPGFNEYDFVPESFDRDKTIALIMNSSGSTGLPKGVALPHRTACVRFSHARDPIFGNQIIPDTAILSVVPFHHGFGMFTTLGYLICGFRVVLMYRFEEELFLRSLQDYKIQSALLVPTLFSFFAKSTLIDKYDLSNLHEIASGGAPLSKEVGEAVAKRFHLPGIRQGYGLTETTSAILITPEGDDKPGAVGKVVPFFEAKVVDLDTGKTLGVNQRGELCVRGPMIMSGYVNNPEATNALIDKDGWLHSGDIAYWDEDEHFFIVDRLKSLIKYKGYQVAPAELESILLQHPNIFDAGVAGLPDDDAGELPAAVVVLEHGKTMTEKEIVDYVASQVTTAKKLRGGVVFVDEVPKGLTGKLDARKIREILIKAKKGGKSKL
Nuclear receptor subfamily 1 group I member 3 (Homo sapiens), sequence (Q14994 whole entry, looked up): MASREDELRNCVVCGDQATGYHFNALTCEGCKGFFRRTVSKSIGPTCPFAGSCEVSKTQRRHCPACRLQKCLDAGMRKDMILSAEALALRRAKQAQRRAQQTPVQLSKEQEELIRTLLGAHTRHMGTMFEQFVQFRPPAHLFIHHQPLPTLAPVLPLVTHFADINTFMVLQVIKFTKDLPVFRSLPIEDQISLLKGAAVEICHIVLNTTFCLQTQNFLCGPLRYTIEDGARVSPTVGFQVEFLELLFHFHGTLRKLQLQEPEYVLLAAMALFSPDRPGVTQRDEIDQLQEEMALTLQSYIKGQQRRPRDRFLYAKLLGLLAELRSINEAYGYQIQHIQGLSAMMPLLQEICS

`Brc1cccc(-c2ccccc2)c1`: the Potency entry in experiment [1], in [2], in experiment [3], in [4], in [5] and in [6] was “inactive” in each case. The Potency result in experiment [7] was “inactive”.
For the molecule `COP(=O)(OC)Oc1ccc([N+](=O)[O-])cc1`, the Potency result in [4], in experiment [7] and in experiment [8] was “inactive” in each case. In addition, in [6], the Potency was 21.7 µM (active).
Take `CC(=O)[O][Sn]([c]1ccccc1)([c]1ccccc1)[c]1ccccc1`: the Potency was 2.24 µM (active) in [9], 0.154 µM (active) in [2], 0.172 µM (active) in experiment [5] and 0.545 µM (active) in experiment [6]. Also, the Potency result in [4] and in [7] was “inactive” each time.
Consider `Oc1ccc2[nH]cc(CCCCN3CC=C(c4ccccc4)CC3)c2c1`, for which the Potency entry in [1], in [2], in experiment [7] and in experiment [8] was “inactive” each time. Also, the Potency in experiment [6] is 5.96 µM (active).
For `CCC[CH2][Sn]([CH2]CCC)([CH2]CCC)[O][Sn]([CH2]CCC)([CH2]CCC)[CH2]CCC`, the Potency was 0.752 µM (active) in experiment [1], 0.947 µM (active) in experiment [2] and 0.533 µM (active) in [5]. In addition, the activity, negative = inhibition in [6] is 332% [at 8.39 µM] (inactive).
Turning to `CC(=O)[O-].CC(=O)[O-].O.O.O.[Pb+2]`, the Potency entry in [2] and in experiment [5] was “inactive” each time.
As for `O=S1(=O)OCC2C(CO1)C1(Cl)C(Cl)=C(Cl)C2(Cl)C1(Cl)Cl` (configuration not stated), the figures for the Potency in experiment [9], in experiment [4] and in experiment [8] were 39.9 µM (active), 17.2 µM (active) and 17.2 µM (active), respectively. Moreover, in experiment [5], the Potency entry is “inactive”.
With `COC(=O)N(OC)c1ccccc1COc1ccn(-c2ccc(Cl)cc2)n1`, the Potency result in experiment [2], in experiment [3], in experiment [5], in experiment [7] and in experiment [8] was “inactive” in each case. Further, the Potency in experiment [4] is 24.3 µM (active); in experiment [6], 0.486 µM (active).
With `CCC[CH2][Sn]([CH2]CCC)([O]C(C)=O)[O]C(C)=O`, the Potency in [1] was 0.437 µM (active); in experiment [2], 0.437 µM (active); in experiment [5], 0.138 µM (active); in experiment [6] it was 0.0347 µM (active). Moreover, the Potency entry in experiment [7] and in experiment [8] was “inactive” in each case.
For `CN1C(=O)[C@@H](NC(=O)c2cc3ccccc3[nH]2)N=C(c2ccccc2)c2ccccc21`, the Potency entry in experiment [1], in experiment [2], in experiment [4], in [5], in [7] and in experiment [8] was “inactive” throughout.
Consider `COC(=O)c1cc(Oc2ccc(Cl)cc2Cl)ccc1[N+](=O)[O-]`, for which the Potency result in experiment [1], in [5] and in experiment [8] was “inactive” in each case.
`CC[N+]1(CC)CCC(OC(=O)C(O)(c2ccccc2)c2ccccc2)C1` (configuration not stated): the Potency entry in experiment [9], in [2], in [3], in [4], in experiment [5] and in experiment [8] was “inactive” each time.
As to `COc1ccc(Cc2nccc3cc(OC)c(OC)cc23)cc1OC`, the Potency entry in experiment [1], in [2], in experiment [3] and in experiment [5] was “inactive” each time. In addition, the Potency was 15 µM (active) in experiment [4] and 9.44 µM (active) in experiment [8].
As for `C[C@H]1[C@H](c2ccc(Cl)cc2)SC(=O)N1C(=O)NC1CCCCC1`, the Potency entry in experiment [9], in [2], in experiment [3], in experiment [5], in [7] and in experiment [8] was “inactive” each time. In addition, the Potency in experiment [4] was 54.5 µM (active); in [6], 61.1 µM (active).
Take `S=C=NCCc1ccccc1`: the Potency was 40 µM (active) in experiment [9] and 9.71 µM (active) in [4]. The Potency entry in experiment [3], in experiment [5] and in experiment [8] was “inactive” each time.
For the molecule `CCCCCCCCCCCCCCn1cc[n+](C)c1`, the Potency entry in experiment [9] and in experiment [7] was “inactive” each time. The Potency in experiment [5] was 27.4 µM (active) and 30.3 µM (active); in experiment [6] it was 24.4 µM (active) and 24.1 µM (active) and inactive.
Consider `O=[N+]([O-])[O-].[Tl+]`, for which the Potency entry in experiment [2], in [5] and in experiment [8] was “inactive” each time.
Turning to `CC(C)c1c(CN(C)C(C)Cc2ccccc2)n(C)n(-c2ccccc2)c1=O` (configuration not stated), the Potency result in experiment [9], in experiment [2] and in [5] was “inactive” throughout. The Potency in experiment [4] was 13.3 µM (active).
As to `O=[N+]([O-])c1cccc2cccc([N+](=O)[O-])c12`, the Potency entry in experiment [9], in [2] and in experiment [5] was “inactive” in each case. Also, the Potency in experiment [4] is 54.7 µM (active).
For the molecule `Cc1ccc([N+](=O)[O-])[c]2c1[O][Hg]2`, the Potency in experiment [1] was 9.44 µM (active); in experiment [2], 6.68 µM (active); in [5], 5.96 µM (active). For the same molecule, the Potency result in experiment [4] is “inactive”.
On to `C#CCO`, for which the Potency entry in experiment [9], in experiment [2], in experiment [3], in experiment [4], in [5] and in experiment [8] was “inactive” in each case.
Turning to `c1cc[n+]2c(c1)-c1cccc[n+]1CC2`, the Potency result in [3], in experiment [5] and in experiment [8] was “inactive” in each case.
Consider `CCCCCCCc1ccc(O)cc1`, for which the Potency entry in experiment [2], in experiment [5] and in [8] was “inactive” in each case.
`O=C(NC(=O)c1c(F)cccc1F)Nc1ccc(Oc2ccc(C(F)(F)F)cc2Cl)cc1F`: the Potency result in experiment [9], in experiment [2], in [3] and in experiment [5] was “inactive” each time.
Regarding `Nc1ccccc1-c1ccccc1`, the Potency entry in [1], in [2], in experiment [3], in experiment [4], in experiment [5] and in experiment [7] was “inactive” in each case. For the same molecule, in [8], the Potency entry is “inactive”.
Consider `Nc1ccc(N=Nc2ccccc2)cc1`, for which the Potency was 2.24 µM (active) in [9], 30.6 µM (active) in experiment [4], 24.3 µM (active) in experiment [5] and 3.06 µM (active) in experiment [7]. Besides, the Potency entry in experiment [3], in experiment [6] and in experiment [8] was “inactive” each time.
With `C#CC1(O)CCCCC1`, the Potency entry in experiment [9], in experiment [2], in experiment [5], in [6], in experiment [7] and in experiment [8] was “inactive” throughout.
`CO/N=C(\C(=O)OC)c1ccccc1CO/N=C(\C)c1cccc(C(F)(F)F)c1`: the Potency entry in [2], in experiment [3] and in experiment [5] was “inactive” throughout. For the same molecule, the Potency in experiment [4] was 8.63 µM (active).
As for `Nc1ccc(Cl)cc1C(=O)c1ccccc1F`, the Potency result in experiment [9], in [2], in [3], in experiment [5], in experiment [6] and in experiment [8] was “inactive” in each case. In addition, the Potency in [4] was 23.7 µM (active).
Turning to `FC(F)C(F)(F)OCC(Cn1cncn1)c1ccc(Cl)cc1Cl` (configuration not stated), in experiment [9], the Potency entry is “inactive”. For the same molecule, the Potency in experiment [5] is 60.8 µM (active).
Regarding `CN`, the Potency entry in experiment [2], in [3], in [4], in experiment [5] and in experiment [8] was “inactive” in each case.
Turning to `Oc1cc(Cl)c(Cl)c(Cl)c1Cl`, in [6], the Potency is 21.2 µM (active). For the same molecule, the Potency result in experiment [7] and in [8] was “inactive” in each case.
For the molecule `CCCCn1cc[n+](C)c1.[Cl][Fe-]([Cl])([Cl])[Cl]`, the Potency entry in experiment [1], in experiment [2] and in experiment [5] was “inactive” throughout.
On to `O.O.O.O=C([O-])[C@H]([O-])[C@@H]([O-])C(=O)[O-].O=C([O-])[C@H]([O-])[C@@H]([O-])C(=O)[O-].[K+].[K+].[Sb+3].[Sb+3]`, for which the Potency in [5] is 19.4 µM (active).
With `Nc1nc(N)c(N)c(N)n1`, the Potency result in [9], in experiment [7] and in [8] was “inactive” in each case.
For `Cc1cc(C2CC2)nc(Nc2ccccc2)n1`, the Potency result in [1], in experiment [2], in [3] and in experiment [6] was “inactive” throughout. For the same molecule, the Potency in experiment [4] is 54.5 µM (active).

The values above are taken from PubChem BioAssay (Tox21).
